Experimental findings from PubChem BioAssay are described below.

Molecules are shown by their SMILES. The source made the active and inactive calls. Unless noted, the rule behind the calls is not given here.

The test system of assay [1] is Wnt5a (protein binding on small-molecule microarray). Briefly: small molecules binding Wnt5a protein – biophysical, small-molecule microarray, 635/667 nm fluorescence, primary screen (AID 1142).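 Note: fluorescence read at 667 nm with signal to noise per printed feature.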 The settings on record: 635 nm fluorescence, higher = more signal.
Assay [2] in a line: ATP-based viability of Huh7 replicon cells – cell-based, CellTiter-Glo luminescence, basal, 48 h, cytotoxicity control for HCV replication inhibitor project, primary screen (AID 1143).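 Note: Huh7 hepatoma cells carrying a hepatitis C replication reporter with no stimulus; test concentration not given here.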 The settings on record: higher = more signal, called active from +8 up or from −8 down. (In general: In antiviral work, replicon cells carry a viral genome segment that copies itself.)
Assay [3] is described as follows: Pseudomonas biofilm growth suppression – PAO1 strain, BacTiter-Glo luminescence, LB-PBS, primary screen (AID 1144). The settings on record: P. aeruginosa PAO1 biofilm, 12 h, higher = more signal.
The nature of assay [4]: basal CRE-LacZ reporter activity in PC12 – cell-based, unstimulated, primary screen (AID 1145). To be noted: no forskolin, luminescence, 4.5 h, higher = more signal, called active from +8 up or from −8 down.
The nature of assay [5]: forskolin-driven CRE-LacZ activity in PC12 – cell-based, CRE-LacZ reporter, forskolin-stimulated, primary screen (AID 1146).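 Note: PC12 cells with 6xCRE LacZ reporter stimulated by forskolin 10 µM; beta-galactosidase reporter signal reflecting CREB driven transcription.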 The settings on record: luminescence, 4.5 h, higher = more signal, called active from +8 up or from −8 down.
Assay [6] concerns the target Streptavidin (Streptomyces avidinii) (UniProt P22629). The assay is described as follows: compounds binding control protein streptavidin – biophysical, small-molecule microarray, 635/667 nm fluorescence, artefact control for SMM compound annotation, primary screen (AID 1147).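 Note: signal reflects streptavidin binding to arrayed compounds as a control protein.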 The settings on record: higher = more signal.
A short description of assay [7]: probe aInhba binding on compound microarray – biochemical, small-molecule microarray, 635/667 nm fluorescence, primary screen (AID 1148).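 Note: score merges 667nm spot fluorescence with signal-to-noise for antibody binding to printed compounds.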 The settings on record: higher = more signal.
Assay [8] concerns the target Torsin-1A (Homo sapiens) (UniProt O14656). Briefly: TOR1A wild-type binding on microarray – cell lysate, small-molecule microarray, lysate, 635/667 nm, primary screen (AID 1149). To be noted: COS7 hTOR1A-WT lysate, 635 nm fluorescence, higher = more signal.
For assay [9] the target is unchanged. The assay is described as follows: torsin A mutant lysate binding on microarrays – cell lysate, small-molecule microarray, COS7 lysate, 635/667 nm fluorescence, primary screen (AID 1150).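 Note: score pools 667 nm emission and signal to noise measuring lysate protein binding.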 The settings on record: COS7 hTOR1A mutant lysate, 635 nm fluorescence, higher = more signal.
For assay [10], the system named is Sonic hedgehog protein (Shh). The assay is described as follows: Sonic hedgehog microarray binding compounds – biochemical, small-molecule microarray, 635/667 nm fluorescence, primary screen (AID 1151).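 Note: Shh protein binding to compounds spotted on small-molecule microarray slides; score combines spot fluorescence intensity with signal-to-noise across triplicate slides.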 To be noted: 635 nm fluorescence, higher = more signal.
Assay [11] in a line: optical density shifts of acrAB sulA E. coli – strain DRC41, OD650, 48 h, E. coli filamentation inducer project, primary screen (AID 1152).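 Note: E. coli MC1000 strain DRC41 lacking acrAB efflux pump and sulA.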 To be noted: higher = more signal, called active from +8 up or from −8 down.
Assay [12] is described as follows: probe aLefty1 binding on compound microarray – biochemical, small-molecule microarray, 635/667 nm fluorescence, primary screen (AID 1153).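 Note: score merges spot fluorescence with signal-to-noise ratio from the scanned slide images.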 The settings on record: higher = more signal.
Assay [13] can be described thus: plasmodial surface anion channel blockers, osmotic lysis – cell-based, P. falciparum Indochina, OD700, 1 h, primary screen (AID 1154). The settings on record: P. falciparum Indochina infected RBC osmotic lysis, higher = more signal, called active from +8 up or from −8 down.
Assay [14] is described as follows: plasmodial surface anion channel blockers, osmotic lysis – cell-based, P. falciparum Indochina, OD700, 2 h, primary screen (AID 1155).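 Note: lysis reports solute entry through the parasite surface anion channel PSAC.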 The settings on record: P. falciparum Indochina infected erythrocytes, higher = more signal, called active from +8 up or from −8 down.
The nature of assay [15]: changes in parasitized red cell lysis, either direction – P. falciparum Indochina, OD700, 3 h, PSAC antagonist project, primary screen (AID 1156). To be noted: P. falciparum-infected erythrocytes, osmotic lysis, higher = more signal, called active from +8 up or from −8 down.
Assay [16] is described as follows: plasmodial surface anion channel blockers, osmotic lysis – cell-based, P. falciparum Indochina, OD700, 18 h, primary screen (AID 1157). To be noted: P. falciparum Indochina infected erythrocytes, osmotic lysis OD700, 18 h; higher = more signal, called active from +8 up or from −8 down.
A short description of assay [17]: S6 kinase pathway phospho-S6 level changes – cell-based, A549, cytoblot, luminescence, serum-stimulated, primary screen (AID 1158).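 Note: serum-stimulated A549 lung adenocarcinoma cells; signal is phosphorylated S6 detected by cytoblot immunostaining with HRP secondary.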 To be noted: 5 h, higher = more signal.
For assay [18], the target named is NADPH oxidase 2 (Homo sapiens) (UniProt P04839). The assay is described as follows: compounds shifting NOX2 Amplex Red fluorescence – cell-based, HEK293-NOX2, PMA-stimulated, NOX inhibitor project, primary screen (AID 1159). Note: test concentration not given here. To be noted: 45 min, higher = more signal, called active from +8 up or from −8 down.
For assay [19], the target named is NADPH oxidase 4 (Homo sapiens) (UniProt Q9NPH5). Briefly: compounds shifting NOX4 Amplex Red fluorescence – cell-based, HEK293-NOX4, tetracycline-induced, NOX inhibitor project, primary screen (AID 1160). The settings on record: HEK293-NOX4, Amplex Red H2O2 fluorescence, 45 min; higher = more signal, called active from +8 up or from −8 down.
For assay [20], the target named is NADPH oxidase 5 (Homo sapiens) (UniProt Q96PH1). Briefly: compounds shifting NOX5 Amplex Red fluorescence – cell-based, HEK293-NOX5, NOX inhibitor project, primary screen (AID 1161). To be noted: HEK293-NOX5, ionomycin, 45 min, higher = more signal.
Chain of NADPH oxidase 5 (Homo sapiens) (Q96PH1 whole entry, looked up): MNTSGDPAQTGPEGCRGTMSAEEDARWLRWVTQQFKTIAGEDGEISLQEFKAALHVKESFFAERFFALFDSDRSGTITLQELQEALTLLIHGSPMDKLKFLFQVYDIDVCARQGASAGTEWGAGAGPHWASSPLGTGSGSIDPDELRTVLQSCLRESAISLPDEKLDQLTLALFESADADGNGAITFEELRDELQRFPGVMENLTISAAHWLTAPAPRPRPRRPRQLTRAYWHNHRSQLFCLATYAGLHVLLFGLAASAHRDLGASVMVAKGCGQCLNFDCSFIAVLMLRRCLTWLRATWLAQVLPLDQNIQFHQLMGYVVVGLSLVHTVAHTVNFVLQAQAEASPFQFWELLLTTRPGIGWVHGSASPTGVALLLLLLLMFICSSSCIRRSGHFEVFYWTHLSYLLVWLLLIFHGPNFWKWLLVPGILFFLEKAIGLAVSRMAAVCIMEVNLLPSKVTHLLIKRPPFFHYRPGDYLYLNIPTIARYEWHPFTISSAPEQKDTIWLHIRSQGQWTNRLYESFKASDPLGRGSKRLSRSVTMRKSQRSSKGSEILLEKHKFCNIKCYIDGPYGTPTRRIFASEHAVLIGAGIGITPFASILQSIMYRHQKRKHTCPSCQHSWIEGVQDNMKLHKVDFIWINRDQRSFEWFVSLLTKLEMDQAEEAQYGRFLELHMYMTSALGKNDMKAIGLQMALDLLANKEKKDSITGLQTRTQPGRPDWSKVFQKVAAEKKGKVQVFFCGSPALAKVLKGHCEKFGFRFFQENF

Chain of Streptavidin (Streptomyces avidinii) (P22629 whole entry, looked up): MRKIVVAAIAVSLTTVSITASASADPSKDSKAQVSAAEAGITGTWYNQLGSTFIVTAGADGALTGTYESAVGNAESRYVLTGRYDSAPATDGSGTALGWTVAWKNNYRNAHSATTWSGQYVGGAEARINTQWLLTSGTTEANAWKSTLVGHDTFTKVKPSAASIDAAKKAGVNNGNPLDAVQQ
Chain of Torsin-1A (Homo sapiens) (O14656 whole entry, looked up): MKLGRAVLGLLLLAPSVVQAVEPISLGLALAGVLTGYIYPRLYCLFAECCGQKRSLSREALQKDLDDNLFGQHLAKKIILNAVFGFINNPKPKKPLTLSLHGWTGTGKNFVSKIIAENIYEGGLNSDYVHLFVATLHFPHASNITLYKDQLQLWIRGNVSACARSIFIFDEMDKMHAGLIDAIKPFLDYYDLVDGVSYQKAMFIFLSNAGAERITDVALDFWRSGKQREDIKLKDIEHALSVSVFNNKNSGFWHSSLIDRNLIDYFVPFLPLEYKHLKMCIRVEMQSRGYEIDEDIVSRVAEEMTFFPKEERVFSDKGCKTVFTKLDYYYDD
Chain of NADPH oxidase 2 (Homo sapiens) (P04839 whole entry, looked up): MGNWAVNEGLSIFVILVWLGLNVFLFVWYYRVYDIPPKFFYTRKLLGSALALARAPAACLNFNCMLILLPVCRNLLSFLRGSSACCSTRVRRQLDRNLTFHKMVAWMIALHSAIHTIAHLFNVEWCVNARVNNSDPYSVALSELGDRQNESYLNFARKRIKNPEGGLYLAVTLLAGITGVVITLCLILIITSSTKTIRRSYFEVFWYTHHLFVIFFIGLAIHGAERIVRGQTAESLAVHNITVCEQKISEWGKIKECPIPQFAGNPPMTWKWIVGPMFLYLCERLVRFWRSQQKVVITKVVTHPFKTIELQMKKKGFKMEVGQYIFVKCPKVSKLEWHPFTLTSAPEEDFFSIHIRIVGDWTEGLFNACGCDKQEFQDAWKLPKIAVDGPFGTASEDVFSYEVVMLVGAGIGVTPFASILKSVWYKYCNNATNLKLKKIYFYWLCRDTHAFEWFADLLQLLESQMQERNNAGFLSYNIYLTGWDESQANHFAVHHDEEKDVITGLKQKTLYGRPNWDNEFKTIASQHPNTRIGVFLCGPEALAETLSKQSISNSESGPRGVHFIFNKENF
Chain of NADPH oxidase 4 (Homo sapiens) (Q9NPH5 whole entry, looked up): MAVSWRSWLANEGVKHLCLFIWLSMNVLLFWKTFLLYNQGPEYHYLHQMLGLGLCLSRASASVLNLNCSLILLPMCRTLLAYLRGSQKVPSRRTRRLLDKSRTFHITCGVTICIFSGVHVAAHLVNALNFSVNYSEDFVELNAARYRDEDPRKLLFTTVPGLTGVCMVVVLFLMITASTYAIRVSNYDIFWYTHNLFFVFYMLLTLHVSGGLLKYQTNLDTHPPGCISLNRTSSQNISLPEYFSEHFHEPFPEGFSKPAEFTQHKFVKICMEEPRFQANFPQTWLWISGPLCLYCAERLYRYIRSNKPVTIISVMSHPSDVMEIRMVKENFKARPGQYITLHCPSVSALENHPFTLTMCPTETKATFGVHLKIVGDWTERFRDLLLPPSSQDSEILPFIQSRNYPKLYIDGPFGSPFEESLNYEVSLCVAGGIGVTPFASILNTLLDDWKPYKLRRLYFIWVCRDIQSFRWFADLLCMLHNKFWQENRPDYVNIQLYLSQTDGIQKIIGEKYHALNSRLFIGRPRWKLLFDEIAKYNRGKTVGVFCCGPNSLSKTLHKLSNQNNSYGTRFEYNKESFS

For the compound `C#CCCCON=C1C[C@@H](O)[C@@H](O)[C@@H]2[C@@H]3C(=O)N(C[C@@H]4CCCO4)C(=O)[C@@H]3CC[C@H]12`, the composite z-score was -0.0106 in assay [1]; 0.66 in assay [6]; -0.128 in assay [7]; 0.372 in [8]; 0.406 in assay [9]; 0.554 in assay [10]. This compound gave a composite z-score in assay [12] of -0.293. The z-score in assay [2] is 0.119 (inactive); in [3], 0.428 (inactive); in assay [4], -0.564 (inactive); in assay [5] it was 0.593 (inactive); in [11], -0.25 (inactive); in assay [13] it was 0.515 (inactive). The z-score is 0.189 (inactive) in assay [14]; -0.0365 (inactive) in [15]; 0.0603 (inactive) in assay [16]; 0.591 in assay [17]; -0.635 (inactive) in assay [18]; -1.68 (inactive) in assay [19]. Moreover, the z-score in assay [20] is -1.
For `CC(=O)OC[C@H]1O[C@H](CC=NOC(C)CN2CCCCc3nc(C)c(C)cc32)C=C[C@@H]1OC(C)=O` (stereo not given in full), the composite z-score is 0.696 in assay [1]; 1.87 in assay [6]; -0.137 in assay [7]; 3.43 in assay [8]; 2.9 in [9]; 1.48 in [10]. The same compound registered a composite z-score in assay [12] of 0.589. In addition, the z-score in [2] is -0.402 (inactive); in assay [3], 0.725 (inactive); in assay [4], -0.157 (inactive); in assay [5], 0.278 (inactive); in assay [11], 0.0072 (inactive); in assay [13], 0.595 (inactive). For the same compound, the z-score was 0.324 (inactive) in assay [14]; 0.417 (inactive) in assay [15]; 0.246 (inactive) in assay [16]; -0.626 in assay [17]; -1.69 (inactive) in [18]; -0.695 (inactive) in assay [19]. The z-score in assay [20] is -1.24.
Regarding `O=C1C=C[C@@H](O)[C@@H]2[C@@H]3C(=O)N(Cc4ccc5c(c4)OCO5)C(=O)[C@@H]3CC[C@@H]12`, the composite z-score in assay [1] is 0.538; in [6], 0.283; in assay [7] it was -0.307; in assay [8] it was 0.376; in assay [9], 0.123; in [10] it was 0.499. Also, the composite z-score in assay [12] was -0.0061. The z-score is -0.655 (inactive) in assay [2]; 0.917 (inactive) in [3]; -0.567 (inactive) in [4]; -0.332 (inactive) in assay [5]; 0.038 (inactive) in assay [11]; 1.26 (inactive) in [13]. The z-score in [14] was -0.0262 (inactive); in assay [15] it was -0.556 (inactive); in assay [16] it was 0.379 (inactive); in assay [17], 0.182; in assay [18] it was 1.41 (inactive); in assay [19] it was -1.55 (inactive). In addition, the z-score in [20] is -0.372.
Turning to `CCCC[C@H]1CN2[C@@H](CC[C@@H](C)[C@@H]2c2ccc(Br)cc2)C(=O)O1`, the composite z-score in assay [1] is 0.132; in assay [6] it was 0.426; in assay [7], -0.0494; in assay [8], 0.836; in [9] it was 0.716; in [10], 0.456. Also, the composite z-score in assay [12] was -0.0275. Moreover, the z-score in assay [2] is -1.44 (inactive); in assay [3] it was 0.616 (inactive); in assay [4] it was 0.755 (inactive); in assay [5], -0.0888 (inactive); in assay [11], -0.461 (inactive); in assay [13] it was 2.91 (inactive). The z-score is 0.809 (inactive) in assay [14]; -0.192 (inactive) in assay [15]; 0.711 (inactive) in assay [16]; -0.46 in [17]; 1.43 (inactive) in [18]; 0.516 (inactive) in assay [19]. The z-score in assay [20] came out at 1.47.
